{
  "source": "PubChem BioAssay (NCATS)",
  "note": "Records with an inconclusive call do not appear. Activity calls are given as the source filed them. The call rests on the fitted dose curve; in most records, active means well fitted inhibition curve with a large enough effect; inconclusive means small, poorly fitted or top-dose-only effect; inactive means flat fitted curve, though single readings scatter. On the % scale 0 is the no-effect control and ±100 the full control effect; potency means the concentration at half of the fitted maximal effect.",
  "data": [
    {"tested_on": "NIH3T3", "test": "Cytotoxic Profiling of Annotated Libraries Using Quantitative High-Throughput Screening (AID 1296008); further: nearly all actives have a fitted effect of over 60% in size", "conditions": "Five cell lines viability, CellTiter-Glo ATP luminescence, 48-72 h; max response: stronger effect = lower value", "summary_of_the_method": "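Cells exposed to compounds for 48 or 72 hr at 37 degrees Celsius. Viability read as ATP-coupled luminescence with CellTiter-Glo after 10 min at room temperature.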", "values": [
      {"smiles": "C[C@@H]1C[C@@H](O)[C@@]23CO[C@@H](O)[C@@H]2CCC[C@@H]3[C@@]12C[C@@H](c1ccoc1)OC2=O", "max response": "4.21% (inactive)"},
      {"smiles": "C[C@@H]1O[C@@H](O[C@H]2[C@H](O)[C@@H](O[C@@H]3O[C@H](CO)[C@@H](O)[C@H](O[C@@H]4O[C@H](CO)[C@@H](O)[C@H](O)[C@H]4O)[C@H]3O)[C@H](O[C@H]3CC[C@@]4(C)C(=CC[C@@H]5C4CC[C@@]4(C)C5C[C@@H]5OC6(CC[C@@](C)(CO[C@@H]7O[C@H](CO)[C@@H](O)[C@H](O)[C@H]7O)O6)[C@@H](C)[C@@H]54)C3)O[C@@H]2CO)[C@H](O)[C@H](O)[C@H]1O", "note": "(stereo partly specified)", "max response": "3.35% (inactive)"},
      {"smiles": "COc1cc(C(=O)NC2CCN(C)CC2)c(F)cc1Nc1ncc2c(n1)N(C1CCCC1)CC(F)(F)C(=O)N2C", "Potency": "820 nM (active)"},
      {"smiles": "CC(C)C1=CC2C(CC[C@]2(C)O)[C@](C)(O)CC1", "note": "(stereo partly specified)", "max response": "2.57% (inactive)"},
      {"smiles": "CC(C)c1cc(CNc2nc(Nc3cc(C4CC4)[nH]n3)cc(N3CCN(C)CC3)n2)on1", "Potency": "461 nM (active)"},
      {"smiles": "Nc1nc2c(c(=O)[nH]1)C[C@@H](CCc1ccc(C(=O)N[C@@H](CCC(=O)O)C(=O)O)cc1)CN2", "Potency": "103 nM (active)"},
      {"smiles": "COc1cc(NC(=O)Nc2cccc(CNC(=O)O[C@H]3CCOC3)c2)ccc1-c1cnco1", "Potency": "3660 nM (active)"},
      {"smiles": "CC1(C)CC[C@@]2(C(=O)O[C@@H]3O[C@H](CO)[C@@H](O)[C@H](O)[C@H]3O)C(C1)C1=CCC3[C@@]4(C)CC[C@@H](O[C@@H]5O[C@H](C(=O)O)[C@@H](O[C@@H]6OC[C@@H](O)[C@H](O)[C@H]6O)[C@H](O[C@@H]6OC[C@](O)(CO)[C@H]6O)[C@H]5O)C(C)(C)C4CC[C@@]3(C)[C@]1(C)C[C@H]2O", "note": "(stereo partly specified)", "max response": "-2.09% (inactive)"},
      {"smiles": "CC1=C(CO)C(=O)O[C@@H]([C@@H](C)[C@H]2CC[C@H]3[C@@H]4C[C@H]5O[C@]56[C@@H](O)C=CC(=O)[C@]6(C)[C@H]4CC[C@]23C)C1", "Potency": "5630 nM (active)"},
      {"smiles": "CN(C)C1CCN(C(=O)c2ccc(NC(=O)Nc3ccc(-c4nc(N5CCOCC5)nc(N5CCOCC5)n4)cc3)cc2)CC1", "Potency": "130 nM (active)"},
      {"smiles": "CC(C)C(C#N)O[C@@H]1O[C@H](CO[C@@H]2O[C@@H](C)[C@H](O)[C@@H](O)[C@H]2O)[C@@H](O)[C@H](O)[C@H]1O", "note": "(stereo partly specified)", "max response": "-15% (inactive)"}
    ]}
  ]
}
